Test results published in PubChem BioAssay AID2685 (National Center for Advancing Translational Sciences (NCATS), 2010).
Among all 320,000 compounds or so, about 2,100 (0.66%) were called active. Inconclusive results (about 53%) are left out. Calls come from the whole dose curve; as a rule, active = well fitted inhibition curve with a large enough effect in the signal ratio, with a control signal flat (not every such curve was filed as active); inconclusive = small, poorly fitted or top-dose-only effect, or effect the other way, or a change in a side signal; inactive = flat fitted curve, though single readings scatter; the % refers to the signal ratio. Shown is part of a subset that was picked to be rich in actives.

experiment: qHTS Assay for Lipid Storage Modulators in Drosophila S3 Cells; details: BODIPY lipid droplet fluorescence, 18-24 h, cells fed with added oleic acid; cell number change: measured here: cell count max response; series mostly up to 46.1 µM; lipid storage change, negative = inhibition: at the top concentration;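 for cell number change: cells counted by Cell Tracker Red CMTPX staining in the red channel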; for lipid storage change, negative = inhibition: % is set by controls: 0 for no effect and ±100 for the full control effect
Procedure, shortened: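 Laser-scanning cytometry quantifies lipid droplet accumulation (500–530 nm total intensity; droplet/cell object ratio) in oleic acid-fed (400 uM added) Drosophila S3 cells treated with a concentration series. 20 uM Triacsin C defined 100% inhibition.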
Potency is the fitted concentration of half-maximal effect.

Row | SMILES | outcome | cell number change [%] | lipid storage change, negative = inhibition | Potency
1 | COc1ccc(N2CCN(C(=O)CSc3ccc(C)cc3)CC2)cc1 |  | 6.76 | -0.457% (inactive) | 
2 | CCNC(=O)NC(=O)C(C)OC(=O)CCCc1nc2ccccc2s1 (stereo unspecified) |  | 2.05 | 8.8% (inactive) | 
3 | CCOC(=O)c1ccc(NC(=O)Cn2nnc(-c3ccc(F)cc3)n2)cc1 | inactive | -3.44 |  | 
4 | O=C1c2ccccc2C(=O)N1c1cccnc1 |  | -5.37 |  | 25.9 µM (active)
5 | O=C1Nc2ccc(S(=O)(=O)N3CCCC3C(=O)O)c3cccc1c23 (stereo unspecified) |  | 2.18 | -0.439% (inactive) | 
6 | Cc1cc(C(=O)Nc2ccncc2)ccc1[N+](=O)[O-] |  | -15 | -12.8% (inactive) | 
7 | CCN(CC)CCC(c1ccc(N(C)C)cc1)c1c(OC)cc(OC)c2c(-c3ccccc3)cc(=O)oc12 (stereo unspecified) |  | -6.71 | 6.17% (inactive) | 
8 | N/C(=N\OC(=O)C1CCCCC1)c1cccnc1 |  | -2.17 | 2.61% (inactive) | 
9 | CC(C)(C)NC(=O)C(c1ccc(F)cc1)N(Cc1ccco1)C(=O)c1csnn1 (stereo unspecified) |  | -0.0921 | 13.7% (inactive) | 
10 | CCCNc1nc2c(c(=O)n(C)c(=O)n2C)n1CCCc1ccccc1 |  | -29.8 | -32.8% (inactive) | 
11 | O=C(CN1C(=O)COc2ccccc21)N1CCOCC1 | inactive |  |  | 
12 | O=C(Cc1ccc(F)cc1)N1CCN(c2ccc([N+](=O)[O-])cc2)CC1 | inactive | 11.6 |  | 
13 | C/C(=N/NS(=O)(=O)c1cccc([N+](=O)[O-])c1)c1c[nH]c2ccccc12 | inactive |  |  | 
14 | O=C(NNC(=O)c1csc(-c2cccnc2)n1)c1ccccc1 |  | 5.13 | -0.436% (inactive) | 
15 | CCN1CCN(CC(O)COCCOc2ccc(Br)cc2)CC1 (stereo unspecified) |  | 4.7 | -7.14% (inactive) | 
16 | COc1ccc(CN(CC2CCC(C(=O)O)CC2)C(=S)Nc2cc(C)cc(C)c2)cc1 (stereo unspecified) |  | -1.54 | 6.11% (inactive) | 
17 | COc1cccc(CNCC(O)COc2ccc(C(=O)c3ccccc3)cc2)c1 (stereo unspecified) |  | -29.5 | 0.646% (inactive) | 
18 | Cc1ccc(C(=O)Cn2c3[n+](c4ccccc42)CC(O)CS3)cc1 (stereo unspecified) |  | 25.2 | 8.6% (inactive) | 
19 | CCN(CC)c1ccc(C=C2C(=O)OC(c3ccccc3)OC2=O)cc1 (stereo unspecified) |  | 18.7 | 7.24% (inactive) | 
20 | CSc1nc(C)c(Cl)c(C)c1C#N |  | -6.02 | 10.8% (inactive) | 
21 | O=C(N/C(=C/c1ccccc1)C(=O)N1CCCCCC1)c1ccccc1 |  | 10.3 | 0.572% (inactive) | 
22 | COc1ccc(NS(=O)(=O)c2ccc3oc(=O)ccc3c2)cc1 |  | -11.6 | -5.71% (inactive) | 
23 | O=S(=O)(NCc1ccccc1Cl)c1ccc(-n2cccn2)cc1 |  | -0.567 |  | 16.4 µM (active)
24 | O=C(/C=C/c1cccs1)c1cc(Cl)ccc1O | inactive | 3.94 |  | 

Row | SMILES | outcome | cell number change [%] | lipid storage change, negative = inhibition | Potency
25 | Cc1cc(C)c(OCC(=O)OCC(=O)NC2CCCCCCC2)c(C)c1 |  | 19.3 |  | 1.84 µM (active)
26 | CC1CCCCN1S(=O)(=O)c1ccc2c(c1)CCN2C(=O)C1CCC1 (stereo unspecified) |  | 0.0968 | -6.29% (inactive) | 
27 | CCCS(=O)(=O)N1CCCC(C(=O)NCCc2ccccc2)C1 (stereo unspecified) |  | 1.16 | 4.64% (inactive) | 
28 | CCOc1ccc(CO/N=C/c2c(C)[nH]c(=O)[nH]c2=O)cc1 | inactive | 3.8 |  | 
29 | COc1ccc(NC(=S)N(CCc2nc3cc(C)c(C)cc3[nH]2)Cc2cccnc2)cc1 |  |  | -8.97% (inactive) | 
30 | COc1cccc(/C=C2\SC(=S)N(CCC(=O)N3CCCCC3CCO)C2=O)c1 (stereo unspecified) |  | -19.7 |  | 8.2 µM (active)
31 | COc1ccc(C(=O)OCC(=O)NCCCc2ccccc2)c(OC)c1 |  | 26.9 | 7.81% (inactive) | 
32 | CN(C)C(CNC(=O)CN1C(=O)NC2(CCc3ccccc32)C1=O)c1ccco1 (stereo unspecified) | inactive | 6.97 |  | 
33 | O=C(Nc1ccccc1)c1cccnc1NCCc1ccccc1 |  | -3.52 | -0.163% (inactive) | 
34 | Cn1cccc1/C=N/NC(=O)CSc1nc2ccccc2[nH]1 |  | 5.5 | 15.8% (inactive) | 
35 | O=C(Nc1cccc([N+](=O)[O-])c1)Nc1cccc([N+](=O)[O-])c1 |  | -6.97 | -13.5% (inactive) | 
36 | COc1ccc(C(=O)NCc2oc(-c3ccccc3)cc2C(=O)O)cc1 |  | -4.88 | 20.5% (inactive) | 
37 | COC(=O)c1ccccc1CSc1nsc(C)c1C#N |  | 26.2 |  | 9.2 µM (active)
38 | CCOc1ccc(Br)cc1S(=O)(=O)NCc1ccncc1 |  | 3.33 | 15.6% (inactive) | 
39 | CCOc1ccc(S(=O)(=O)Nc2nc3ccccc3nc2-n2ccc(=NC(=O)c3ccccc3C)cc2)cc1 |  | -0.599 | -19.1% (inactive) | 
40 | COc1ccc(NC(=O)CC2C(=O)NCCN2C(=O)Nc2ccc(C(F)(F)F)cc2)cc1 (stereo unspecified) |  | 12.2 | 0.561% (inactive) | 
41 | O=C(/C=C/c1ccccc1[N+](=O)[O-])NCCN1C(=O)S/C(=C\c2ccc(F)cc2)C1=O |  | -11.5 | -24.8% (inactive) | 
42 | COCC(=O)N1CCC(Oc2ccc(C(=O)NCc3cc(C)n(C)n3)cc2)CC1 |  | -3.12 |  | 16.4 µM (active)
43 | Cc1cc(C)c(S(=O)(=O)/N=C2\C=C(Nc3ccc(C(=O)O)cc3)C(=O)c3ccccc32)c(C)c1 |  | 11.7 |  | 0.92 µM (active)
44 | NC(=S)N/N=C\c1ccccc1OCc1ccccc1 |  | 0.634 | 8.29% (inactive) | 
45 | CCOC(=O)COc1ccc(Br)cc1/C=C/c1[nH]c(=O)[nH]c(=O)c1[N+](=O)[O-] |  | -18.1 | 7.09% (inactive) | 
46 | CCOc1ccc(C(C)NC(=O)c2cc(=O)[nH]c3ccccc23)cc1OCC (stereo unspecified) |  | 6.31 |  | 0.0021 µM (active)
47 | COCCN(C(=O)C(=O)NC1CCCC1)C(C(=O)NC1CCCC1)c1ccccc1F (stereo unspecified) | inactive | 6.8 |  | 
